HCMV inh = blocks human cytomegalovirus replication; HFF cells, HCMV-luciferase reporter, 72 h; active compounds read low; 4.5% of 410,000 active; activity change, negative = inhibition, % at 57.5 µM; in the data active = activity change below about -60%; inconclusive = no clear call, values can overlap the other calls; inactive = above about -39%
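Steps: HFFs plated, 16 h 37C; compounds added; HCMV-luciferase added to MOI 1 PFU/cell; 72 h 37C; OneGlo reagent, 5 min room temperature; luminescence read, normalized to controls.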
FMDV inh = antivirals against foot and mouth disease virus; FMDV antiviral cell-based qHTS; Potency, µM (series often up to 57.9 µM), inactives show at the highest dose activity change, negative = inhibition, hits mostly inhibitors; 1.2% of 410,000 active; AID 1159524; calls by dose curve; tested in HEK293T cells; also: read-out not given here; potency is read from the fitted curve at half-maximal effect; nearly all actives have a fitted effect of over 45% in size
Marburg entry inh = Marburg virus entry inhibition; Marburg virus pseudotyped entry inhibition, cell reporter; Potency, µM (top dose mostly 37.8 µM), for the others: at the highest dose activity change, negative = inhibition, usual class: inhibitors; 1.8% of 300,000 active; AID 540276; calls by dose curve; tested in HEK293 cells; also: potency is read from the fitted curve at half-maximal effect
HCV inh = HCV inhibition; Huh7.5.1 HCVcc-Cre infection, luciferase reporter, 44 h; Potency, µM (series often up to 41.8 µM), inactives show at the highest dose activity change, negative = inhibition, actives largely listed as inhibitors; 3.4% of 340,000 active; active = well fitted inhibition curve with a large enough effect; inconclusive = small, poorly fitted or top-dose-only effect, or another doubt; inactive = no such curve, though single readings can be large or run the other way; also: potency is read from the fitted curve at half-maximal effect
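Compounds are dispensed onto cells plated 4 h earlier at 1,000 per well, with HCVcc-Cre virus (about 0.5 moi) added next. Following 44 h of culture, luminescent signal is measured for 15 sec after 15 min with substrate at room temperature.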
Lassa entry inh = inhibitors of Lassa virus binding or cell entry. 1.2% of 300,000 active. Potency, µM (doses to about 37.9 µM), inactives show at the highest dose activity change, negative = inhibition, hits mostly inhibitors. Lassa virus pseudotype entry inhibition, cell reporter; calls by dose curve; tested in HEK293 cells; also: potency is read from the fitted curve at half-maximal effect; nearly all actives have a fitted effect of over 50% in size
Active calls of the source: *; ? = inconclusive; . = no result shown; [ ] = remark or other dose. Sampled rows, rich in hits. Any-hit rate of the full collection: about 7.9%. % is scaled to controls: 0 for no effect and ±100 for the full control effect.

SMILES	HCMV inh	FMDV inh	Marburg entry inh	HCV inh	Lassa entry inh
CON(C)S(=O)(=O)c1cccc(C(=O)NC2CCSc3ccccc32)c1 (stereo not drawn)	-74*	18%	?	?	?
Cc1c(CCOC(=O)CC23CC4CC(CC(C4)C2)C3)sc[n+]1CC(=O)c1ccccc1	48	?	.	11µM*	.
Cc1c(C(=O)OC2CCCCC2)[nH]c2c1C(=O)CC(c1ccccc1)C2 (stereo not drawn)	-8	-24%	-4%[46.1 µM]	.	?
CC(=O)NS(=O)(=O)c1ccc(NC(=O)C(C)NS(=O)(=O)/C=C/c2ccccc2)cc1 (stereo not drawn)	16	-4%	.	20%	.
O=C1C(=O)c2ccccc2-c2ccccc21	-101*	5.6µM*	.	2.8µM*	.
CNS(=O)(=O)c1cc(-c2nnc(Nc3cc(C)ccc3C)c3ccccc23)ccc1C	-78*	9%	.	.	?
O=C(Nc1ccc2[nH]c(=O)[nH]c2c1)c1ccc([N+](=O)[O-])o1	0	-8%	.	10µM*	.
COc1ccc2c(c1)[C@H](C=Cc1ccccc1)[C@@H]([C@H](O)CO)O2	.	.	17%[14.2 µM]	.	.
C=CCOc1ccc(/C(O)=C2\C(=O)C(=O)N(CCN(C)C)[C@@H]2c2cccs2)cc1	.	.	7%[46.1 µM]	.	.
O=C(NC1CC1)c1cccc2c1C(=O)c1ccc(N3CCC(Cc4ccccc4)CC3)cc1S2(=O)=O	-32	?	.	10µM*	.
Cc1ccccc1Nc1nnc(-c2ccc(C)c(S(=O)(=O)N3CCOCC3)c2)c2ccccc12	-9	?	.	.	?
Cn1cc(Cl)nc1[C@@H](O)c1ccccc1	.	.	28%	.	.
Cc1cc(NCc2ccccc2)nc(N2CCOCC2)n1	-2	-14%	5%	-14%	4%
COc1ccc(C2NCCc3c2[nH]c2ccccc32)cc1COc1ccc(F)cc1 (stereo not drawn)	-98*	?	?	10µM*	23µM*
Cc1cc(/C=N/n2cnnc2)c(C)n1-c1ccc(Cl)cc1	-17	0%	?	10%	-20%
O=C1c2cccc3cc([N+](=O)[O-])cc(c23)C(=O)N1/N=C/c1ccc(O)cc1O	-79*	?	-17%[46.1 µM]	?	?
COc1ccc(CCC(=O)N/N=C/c2ccc3c(c2)OCO3)cc1	-9	41%	8%	16%	0.1µM*
Cc1ccc(N(C(=O)Cn2nnc(-c3ccc(C)o3)n2)C(C(=O)NC2CCCC2)c2ccncc2)cc1 (stereo not drawn)	-4	8%	-1%[46.1 µM]	19%	.
COc1ccc(Br)cc1CN1CCCC(C(=O)N2CCCCCC2)C1 (stereo not drawn)	-14	?	?	3.2µM*	?
COc1cccc(C(=O)Nc2cc(NC(=O)c3ccco3)ccc2OC)c1	-18	11%	-21%	?	1%
Cc1cc2cc(CN(CCN(C)C)C(=S)NCc3ccco3)c(=O)[nH]c2cc1C	?	-22%	?	-23%	-23%
CCc1cccc(NC(=O)c2nc(-c3ccncc3)no2)c1	-23	8%	.	.	20%[46.1 µM]
O=C(Cn1cnc2c(OCc3ccccc3)ncnc21)NCCCN1CCCC1=O	16	-16%	.	0.56µM*	.
CCOc1ccc(C(=O)Nc2ccc3c(c2)CCCN3S(=O)(=O)c2ccc(C)cc2)cc1	?	-24%	.	.	?
COc1ccc(N(C(=O)Nc2ccc(Cl)cc2)C2=NCCC2)cc1	-12	.	-12%	?	6.5µM*
SMILES	HCMV inh	FMDV inh	Marburg entry inh	HCV inh	Lassa entry inh
CN(CC(=O)Nc1ccc(F)cc1)C(=O)CN1C(=O)NC(CCc2ccccc2)C1=O (stereo not drawn)	?	-21%	.	.	.
C[C@H]1CCC[C@@H](O)CCC/C=C/c2cc(O)cc(O)c2C(=O)O1	-105*	3.5µM*	?	.	-50%[14.3 µM]
O=C(CCS(=O)(=O)c1nc(-c2cccs2)cc(C(F)(F)F)n1)Nc1ccc(OC(F)(F)F)cc1	38	-19%	?	.	?
CN1CCC(OC(c2ccccc2)c2ccccc2)CC1	17	0%	?	-27%	?
CCN(CC)C(=O)Oc1ccc2oc(=O)cc(-c3cc4cccc(OC)c4o3)c2c1	10	-30%	?	11µM*	?
COc1ccc(NC(=O)c2ccco2)cc1NC(=O)c1cccc(OC(C)C)c1	-35	-8%	?	?	10µM*
COC(=O)/C=C1\C(=O)N(c2nc3ccc(OC)cc3s2)C(=S)N1c1ccc(F)cc1	.	.	.	15%	.
CC(=O)N1CCN(C2=NC(=O)/C(=C/c3ccc(OS(=O)(=O)c4ccccc4)cc3)S2)CC1	-70*	-15%	.	-5%	.
CCc1ccc2[nH]c(=O)c(CN(Cc3ccccc3OC)C(=O)Nc3ccccc3OC)cc2c1	-24	-28%	?	7.9µM*	?
CCOC(=O)COc1ccc(F)cc1C(=O)c1ccn2nc(-c3ccc(Cl)cc3)cc2n1	4	8%	5%[46.1 µM]	.	9%[46.1 µM]
Cc1cccc(C)c1NC(=O)C(Cl)=C(Cl)Cl	-89*	1%	?	-26%	-4%
NC1=CC(=O)C(=O)c2ccccc21	-64*	40µM*	?	?	?
O=C(Nc1nc(-c2ccc(S(=O)(=O)N3CCCC3)cc2)cs1)c1ccco1	-65*	?	?	?	-20%
Cc1c(CCOC(=O)C23CC4(C)CC(C)(CC(C)(C4)C2)C3)sc[n+]1CC(=O)c1ccccc1	-100*	28µM*	?	12%	-14%
COc1ccccc1N1CCN(C2=Nc3cccc4cccc2c34)CC1	-6	-32%	6.3µM*	13µM*	?
COc1ccc(-c2cc(C)no2)cc1S(=O)(=O)N1CCN(c2cccc(C)c2)C(C)C1 (stereo not drawn)	-74*	?	.	10µM*	?
CC1=C(C(=O)O)N2C(=O)C(NC(=O)C(N)C3=CCC=CC3)C2SC1 (stereo not drawn)	.	0%	.	.	.
Cc1cccc2cc(CN(C(=O)c3ccc(N4CCCCC4)cc3)C3CC3)c(N3CCC(O)CC3)nc12	.	-9%	.	.	.
CC(C)N1CCc2nc(SCC(=O)Nc3cccc(F)c3)[nH]c(=O)c2C1	-5	-8%	-1%[46.1 µM]	.	-4%[46.1 µM]
Cc1cc(-c2ccc(C)c(S(=O)(=O)N3CCC(C)CC3)c2)on1	0	-19%	.	.	?
COc1cc2c(cc1OC)C(O)C(O)(CO)C(C(=O)O)C2c1cc(OC)c(OC)c(OC)c1 (stereo not drawn)	-1	12%	?	12%	4%[46.1 µM]
COC(=O)c1cc(NC(=O)c2cc(C(C)(C)C)nn2Cc2ccc(F)cc2)ccc1N1CCOCC1	29	?	.	10µM*	.
CCCCCC(=O)N1C[C@H](O)[C@@H](n2cc(C3CC3)nn2)C[C@H]1c1ccc(OC)cc1	.	.	.	.	5%[46.1 µM]
COc1ccc(C(=O)Nc2cc(C)nn2-c2nc3ccccc3[nH]2)c(OC)c1	-64*	-4%	.	?	.
Cc1cc(OC2CCCCC2)nc(NCc2ccccc2)n1	-1	-20%	-4%[14.2 µM]	8%	-4%
COc1ccc(CNC(=O)COC(=O)Cc2ccc(Cl)cc2Cl)cc1	28	-18%	.	?	.
